The values below come from PubChem BioAssay AID602357 (National Center for Advancing Translational Sciences (NCATS), 2012).

The structures appear in SMILES notation. Results filed as inconclusive are left out. A number with no mark means an inactive call. Activity calls are given as the source filed them. Calls come from the whole dose curve; as a rule, active = well fitted inhibition curve with a large enough effect; inconclusive = small, poorly fitted or top-dose-only effect; inactive = no such curve, though single readings can be large or run the other way.

Chain of Luciferin 4-monooxygenase (Photinus pyralis) (P08659 whole entry, looked up): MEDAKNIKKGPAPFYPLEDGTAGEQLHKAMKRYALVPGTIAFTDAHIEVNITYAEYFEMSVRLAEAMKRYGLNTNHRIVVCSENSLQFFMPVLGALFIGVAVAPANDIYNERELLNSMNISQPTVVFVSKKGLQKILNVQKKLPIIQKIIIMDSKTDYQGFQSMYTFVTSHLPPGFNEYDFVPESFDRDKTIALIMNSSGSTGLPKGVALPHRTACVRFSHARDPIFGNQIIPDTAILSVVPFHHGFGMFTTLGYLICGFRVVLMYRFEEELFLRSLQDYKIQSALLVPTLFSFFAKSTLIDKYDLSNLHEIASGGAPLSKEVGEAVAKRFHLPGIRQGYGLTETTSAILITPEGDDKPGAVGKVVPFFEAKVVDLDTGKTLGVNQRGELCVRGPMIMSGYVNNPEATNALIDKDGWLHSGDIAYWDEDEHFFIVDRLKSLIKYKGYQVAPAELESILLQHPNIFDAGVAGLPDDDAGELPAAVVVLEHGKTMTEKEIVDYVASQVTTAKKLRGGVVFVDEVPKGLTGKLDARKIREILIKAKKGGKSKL

The experiment concerns the target Luciferin 4-monooxygenase (Photinus pyralis) (UniProt P08659). Description: FLuc inhibitory activity for the follow-up compounds in a biochemical assay with Km concentrations of substrate. Particulars: purified FLuc, Km substrates, luminescence; series mostly up to 57.5 µM; activity change, negative = inhibition: at the top concentration. The text has this:
NCGC Assay Overview: Firefly (Photinus pyralis) luciferase is one of the most commonly used transcriptional reporters. It is considered one of the more dynamically responsive reporters - that is, responsive to changes in reporter transcription - as it requires no post-translational modifications and is enzymatically active directly after protein synthesis (Wood, 1998). With no endogenous expression in mammalian cells and without the requirement of external excitation, it offers very little background signal, thus generally providing excellent signal to background for most assays. Previous profiling work to determine the prevalence of compounds that affect FLuc enzymatic activity (PubChem AID 411) identified that ~3% of the MLSMR library (then at ~72K) inhibited FLuc. […] Of the compounds identified in this profile that inhibited FLuc, 151 compounds were selected for further analysis, in an effort to better understand their mode of inhibiting FLuc. The assay described here confirms the FLuc inhibitory activity of the 151 compounds.
NCGC Assay Protocol Summary: Reagents: 50mM Tris acetate, pH 7.5; 10mM Mg acetate; 10uM D-luciferin (Sigma #L9504); 10uM ATP; 0.01% Tween-20; 0.05% BSA; 10nM P. pyralis luciferase (Sigma #L9506) Control compounds used were two known firefly luciferase inhibitors (3-(5-(3-chlorophenyl)-1,2,4-oxadiazol-3-yl)benzoic acid and 5-(2-fluorophenyl)-3-phenyl-1,2,4-oxadiazole), and DMSO. Three microliters containing firefly luciferase substrates in buffer (final concentrations: 50mM Tris acetate, pH 7.5, 10mM Mg acetate, 0.01% Tween-20, 0.05% BSA, 10uM D-luciferin, and 10uM ATP) are dispensed into each well of a Greiner white, solid-bottom 1536-well format plate using a flying reagent dispenser (FRD). These assay plates were then treated with 23nL of compound or DMSO using a Kalypsys pin tool, which allows for delivery of a 12-point intraplate titration of each compound to the assay plate (quantitative HTS), with a final compound concentrations ranging from approximately ~60uM to 0.3nM. One microliter of firefly luciferase in 500mM Tris-acetate buffer was then delivered by FRD to each well for a final enzyme concentration of 10nM. Luciferase activity was then measured using a ViewLux CCD imager (PerkinElmer), with an average exposure time of 2-30 seconds (2X binning, medium/high gain).
For `O=C(O)c1ccccc1NC(=O)c1ccccc1Nc1ccccc1`, the Potency is 18300 nM (active).
The same measure, in the same setting: for `O=C(O)c1cccc(NC(=O)c2cccc(NC(=O)C3CCCO3)c2)c1` (stereo not given) the value was 919 nM (active); for `O=C(Nc1ccccc1C(=O)O)c1ccc(NC(=O)C2CC2)cc1`, 2590 nM (active).
Same read-out and setting: for `O=C(Nc1ccc(-c2nc3ccccc3s2)cc1)C1=COCCO1` the value was 91.9 nM (active).
Same read-out and setting: with `Nc1ccc2nc(-c3ccccc3)sc2c1` the figure was 163 nM (active).
For `O=C(Nc1ccccc1C(=O)O)c1cccc(NC(=O)c2ccccc2Cl)c1`, the Potency was 23100 nM (active).
On the same count and under the same terms, for `COc1ccc(C(=O)Nc2ccccc2C(=O)Nc2ccc(C(=O)O)cc2)cc1` the value was 1630 nM (active).
The same measure, in the same setting: with `O=C(Nc1ccccc1C(=O)O)c1ccccc1` the figure was 32600 nM (active); with `CC(C)CC(=O)Nc1cccc(C(=O)Nc2ccccc2C(=O)O)c1`, 18300 nM (active); with `O=C(Nc1cccc(-c2nc3ccccc3s2)c1)C1=COCCO1`, 18300 nM (active).
Regarding `O=C(O)c1cccc(NC(=O)c2ccccc2NC(=O)c2ccccc2F)c1`, the Potency is 18300 nM (active).
`COc1ccc2nc(NC(=O)CCc3nc(-c4ccccc4F)no3)sc2c1`: the “activity change, negative = inhibition” value is -0.429%.
For `O=C(O)c1ccc(NC(=O)c2ccccc2NC(=O)c2ccccc2Br)cc1`, the Potency was 23100 nM (active).
Take `CC(C)(C)C(=O)Nc1ccc(-c2nc3ccccc3s2)cc1`: the Potency was 11.6 nM (active).
For the molecule `COc1ccc(-c2nc3ccccc3s2)cc1NC(=O)c1ccc(F)cc1`, the “activity change, negative = inhibition” value is -7.28%.
The same measure, in the same setting: with `COc1ccc(NS(=O)(=O)c2cccc(C(=O)Nc3ccccc3C(=O)O)c2)cc1` the figure was -6.02%.
Turning to `O=C(O)c1cccc(NC(=O)c2cccc(S(=O)(=O)N3CCc4ccccc4C3)c2)c1`, the Potency is 36600 nM (active).
Consider `Cc1ccc(C(=O)Nc2cccc(C(=O)O)c2)cc1S(=O)(=O)N1CCCCC1`, for which the Potency is 65.1 nM (active).
For the molecule `CCOC(=O)N1CCN(CC(=O)Nc2nc3ccc(OC)cc3s2)CC1`, the “activity change, negative = inhibition” value was -13.5%.
Consider `COc1cccc(-c2nc3ccccc3s2)c1`, for which the Potency is 1300 nM (active).
The same measure, in the same setting: with `Nc1cccc(-c2nc3ccc(N)cc3s2)c1` the figure was 366 nM (active).
For `COc1c(C)cccc1C(=O)Nc1ccc(-c2nc3ccccc3s2)c(Cl)c1`, the “activity change, negative = inhibition” value is -5.09%.
`CC(C)C(=O)Nc1cccc(C(=O)Nc2ccccc2C(=O)O)c1`: the Potency was 5800 nM (active).
On the same count and under the same terms, for `O=C(O)c1cccc(NC(=O)c2cccc(S(=O)(=O)N3CCCCC3)c2)c1` the value was 1630 nM (active).
As for `O=C(Nc1ccc(Cl)cc1-c1nc2ccccc2s1)c1ccco1`, the “activity change, negative = inhibition” value is -8.61%.
Same read-out and setting: for `COc1ccc2nc(NC(=O)C3CCN(S(=O)(=O)c4cccnc4)CC3)sc2c1` the value was -9.68%.
As for `COc1ccc2nc(NC(=O)c3ccc4ncsc4c3)sc2c1`, the Potency was 1630 nM (active).
On to `COc1ccc(-c2cccc(C(=O)Nc3cccc(C(=O)O)c3)c2)cc1`, for which the Potency was 4610 nM (active).
`O=C(O)c1ccc(NC(=O)c2cc(S(=O)(=O)N3CCCCC3)c(Cl)cc2Cl)cc1`: the “activity change, negative = inhibition” value is 8.63%.
Take `O=C(Nc1ccccc1C(=O)O)c1cccc(NC(=O)c2ccco2)c1`: the Potency was 18300 nM (active).
`COc1cc(C(=O)Nc2cc(C)c(O)c(-c3nc4ccccc4s3)c2)cc(OC)c1OC`: the “activity change, negative = inhibition” value is -10.3%.
Turning to `Nc1ccc(-c2nc3ccc(C(=O)O)cc3s2)cc1`, the Potency was 7.3 nM (active).
On the same count and under the same terms, with `COc1ccc(C(=O)Nc2ccccc2C(=O)N/N=C/c2ccc(O)c(OC)c2)cc1` the figure was 3.7 nM (active); with `Cc1ccc2sc(-c3ccc(N)cc3)nc2c1`, 183 nM (active); with `Cc1ccc2nc(-c3ccc(N)cc3)sc2c1`, 81.9 nM (active).
On to `COc1ccc2nc(NC(=O)c3ccc(NS(=O)(=O)c4cccs4)cc3)sc2c1`, for which the Potency was 10300 nM (active).
Consider `CC(=O)Oc1ccc(C(=O)Nc2ccccc2C(=O)Nc2ccc(C(=O)O)cc2)cc1`, for which the Potency was 5800 nM (active).
`Cc1ccc(C(=O)Nc2ccc(C(=O)O)cc2)cc1S(=O)(=O)Nc1ccccc1`: the “activity change, negative = inhibition” value was 18.1%.
On the same count and under the same terms, with `O=C(Nc1c(Cl)cc(Cl)cc1-c1nc2ccccc2s1)c1ccc(Br)o1` the figure was -2.8%; with `COc1cc(OC)cc(C(=O)Nc2ccc(-c3nc4ccccc4s3)c(C)c2)c1`, -20.8%.
